# Data as given in PubChem BioAssay (NCI).
# The panel holds about 79,000 compounds, 15% with a hit somewhere; the sample as a whole holds those more often. Values without a mark were called inactive. The source made the active and inactive calls. Rule as the data show it: active = growth inhibition above about 70%; inactive = the rest.
# What was measured:
# [1] = NCI Yeast Anticancer Drug Screen. Data for the rad52 strain (AID 147);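 also: 0% = growth of vehicle-treated control cultures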; conditions: S. cerevisiae rad52 mutant growth inhibition, active compounds read high
# How it was run: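 Read-out: growth inhibition versus vehicle-treated controls. Cells were a DNA repair-deficient yeast strain treated with compounds.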
# [2] = NCI Yeast Anticancer Drug Screen. Data for the wt1 strain (AID 149);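 also: 0% = growth of vehicle-treated wt1 cultures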; conditions: S. cerevisiae wt1 strain (SPY 50644) growth inhibition, active compounds read high
# How it was run: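 wt1 yeast, compound-treated; % growth inhibition vs vehicle control.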
# [3] = NCI Yeast Anticancer Drug Screen. Data for the rad50 strain (AID 155);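 also: 0% = growth of vehicle-only cultures of the same strain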; conditions: S. cerevisiae rad50 strain growth inhibition, active compounds read high
# How it was run: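 Genetically altered yeast (DNA repair pathway); compound treatment; growth inhibition vs vehicle ctrl.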
# [4] = NCI Yeast Anticancer Drug Screen. Data for the mec2-1 strain (AID 157); conditions: S. cerevisiae mec2-1 strain, active compounds read high
# How it was run: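 Yeast mec2-1 mutant treated with compound. Readout: growth inhibition vs vehicle controls.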
# [5] = NCI Yeast Anticancer Drug Screen. Data for the rad14 strain (AID 159);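 also: 0% = growth of vehicle-treated control cultures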; conditions: S. cerevisiae rad14 strain growth inhibition, active compounds read high
# How it was run: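 Test compounds were applied to a repair-deficient yeast strain. Its growth was then compared with that of cultures given vehicle alone, and inhibition was expressed relative to those controls.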
# [6] = NCI Yeast Anticancer Drug Screen. Data for the sgs1 mgt1 strain (AID 161);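 also: 0% = growth of cultures given vehicle only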; conditions: S. cerevisiae sgs1 mgt1 strain, active compounds read high
# How it was run: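 Test agents were incubated with a DNA-repair-mutant yeast strain. Growth was then read and compared against vehicle-treated controls.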
# [7] = NCI Yeast Anticancer Drug Screen. Data for the CLN2oe strain (AID 163);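 also: 0% = growth of vehicle-only control cultures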; conditions: S. cerevisiae CLN2oe strain, active compounds read high
# How it was run: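 Read-out: yeast growth inhibition, expressed relative to vehicle-only controls. The strain bears an engineered cell-cycle alteration.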
# [8] = NCI Yeast Anticancer Drug Screen. Data for the cln2 rad14 strain (AID 165);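 also: 0% = growth equal to vehicle treated cultures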; conditions: S. cerevisiae cln2 rad14 strain, active compounds read high
# How it was run: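 cln2 rad14 yeast strain; compound exposure; growth inhibition read vs vehicle controls.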
# [9] = NCI Yeast Anticancer Drug Screen. Data for the bub3 strain (AID 167); conditions: S. cerevisiae bub3 mutant strain, active compounds read high
# How it was run: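 Yeast carrying a defined mutation is treated with each compound, and growth is compared with that of vehicle-exposed cells to give inhibition.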
# [10] = NCI Yeast Anticancer Drug Screen. Data for the wt2 strain (AID 169);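 also: 0% = growth of vehicle-treated yeast cultures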; conditions: S. cerevisiae wt2 strain growth inhibition, active compounds read high
# How it was run: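 Read-out: growth inhibition versus vehicle-treated control cultures after compound exposure of the yeast strain.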
# [11] = NCI Yeast Anticancer Drug Screen. Data for the mlh1 strain (AID 171);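 also: 0% = growth of vehicle-treated control cultures of the same strain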; conditions: S. cerevisiae mlh1 strain growth inhibition, active compounds read high
# How it was run: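 Read-out: growth inhibition versus vehicle controls. Strain: engineered yeast with a defined DNA repair or cell cycle defect, compound-treated.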
# [12] = NCI Yeast Anticancer Drug Screen. Data for the sgs1 strain (AID 173);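 also: 0% = growth of vehicle-only control cultures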; conditions: S. cerevisiae sgs1 mutant, active compounds read high
# How it was run: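 Read-out: yeast growth inhibition relative to vehicle controls, following compound exposure of a strain with a defined DNA repair/cell cycle alteration.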
# [13] = NCI Yeast Anticancer Drug Screen. Data for the mlh1 rad18 strain (AID 175); conditions: S. cerevisiae mlh1 rad18 strain growth inhibition, active compounds read high
# How it was run: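 Yeast w/ defined DNA-repair lesions; compound exposure; growth vs vehicle controls → % inhibition.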
# [14] = NCI Yeast Anticancer Drug Screen. Data for the rad18 strain (AID 177); conditions: S. cerevisiae rad18 mutant growth inhibition, active compounds read high
# How it was run: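 Readout: growth inhibition vs vehicle controls. Cells: genetically altered yeast strain, DNA repair defect.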
# [15] = at 5.0 µM (retest, dose inferred, filed as 0.5)
# [16] = at 50.0 µM (retest, dose inferred, filed as 5.0)
smiles,measurement,setting,value
O=C(Nc1ccc2c(c1)Cc1c-2ccc([N+](=O)[O-])c1F)C(F)(F)F,growth inhibition,[1]; at 1.2 µM,4%
same,growth inhibition,[1]; at 3.7 µM,4%
same,growth inhibition,[1]; at 11.0 µM,5%
same,growth inhibition,[1]; at 33.0 µM,5%
same,growth inhibition,[1]; at 100.0 µM,3%
same,growth inhibition,[2]; at 1.2 µM,2%
same,growth inhibition,[2]; at 3.7 µM,3%
same,growth inhibition,[2]; at 11.0 µM,7%
same,growth inhibition,[2]; at 33.0 µM,4%
same,growth inhibition,[2]; at 100.0 µM,3%
same,growth inhibition,[3]; at 1.2 µM,2%
same,growth inhibition,[3]; at 3.7 µM,4%
same,growth inhibition,[3]; [15],2%
same,growth inhibition,[3]; at 11.0 µM,4%
same,growth inhibition,[3]; at 33.0 µM,3%
same,growth inhibition,[3]; [16],11%
same,growth inhibition,[3]; at 50.0 µM,2.95%
same,growth inhibition,[3]; at 100.0 µM,4%
same,growth inhibition,[4]; at 1.2 µM,-1%
same,growth inhibition,[4]; at 3.7 µM,0%
same,growth inhibition,[4]; [15],-17%
same,growth inhibition,[4]; at 11.0 µM,-1%
same,growth inhibition,[4]; at 33.0 µM,1%
same,growth inhibition,[4]; [16],-11%
same,growth inhibition,[4]; at 50.0 µM,1.35%
same,growth inhibition,[4]; at 100.0 µM,2%
same,growth inhibition,[5]; at 1.2 µM,1%
same,growth inhibition,[5]; at 3.7 µM,1%
same,growth inhibition,[5]; at 11.0 µM,0%
same,growth inhibition,[5]; at 33.0 µM,2%
same,growth inhibition,[5]; at 100.0 µM,2%
same,growth inhibition,[6]; [15],23%
same,growth inhibition,[6]; [16],19%
same,growth inhibition,[6]; at 50.0 µM,-3.05%
same,growth inhibition,[7]; at 1.2 µM,-2%
same,growth inhibition,[7]; at 3.7 µM,-3%
same,growth inhibition,[7]; at 11.0 µM,-4%
same,growth inhibition,[7]; at 33.0 µM,-11%
same,growth inhibition,[7]; at 100.0 µM,-4%
same,growth inhibition,[8]; [15],4%
same,growth inhibition,[8]; [16],7%
same,growth inhibition,[8]; at 50.0 µM,-10.7%
same,growth inhibition,[9]; at 1.2 µM,-2%
same,growth inhibition,[9]; at 3.7 µM,1%
same,growth inhibition,[9]; [15],-4%
same,growth inhibition,[9]; at 11.0 µM,1%
same,growth inhibition,[9]; at 33.0 µM,1%
same,growth inhibition,[9]; [16],12%
same,growth inhibition,[9]; at 50.0 µM,8.35%
same,growth inhibition,[9]; at 100.0 µM,-4%
same,growth inhibition,[10]; at 1.2 µM,2%
same,growth inhibition,[10]; at 3.7 µM,0%
same,growth inhibition,[10]; at 11.0 µM,2%
same,growth inhibition,[10]; at 33.0 µM,2%
same,growth inhibition,[10]; at 100.0 µM,0%
same,growth inhibition,[11]; at 1.2 µM,5%
same,growth inhibition,[11]; at 3.7 µM,3%
same,growth inhibition,[11]; at 11.0 µM,3%
same,growth inhibition,[11]; at 33.0 µM,2%
same,growth inhibition,[11]; at 100.0 µM,2%
same,growth inhibition,[12]; at 1.2 µM,1%
same,growth inhibition,[12]; at 3.7 µM,3%
same,growth inhibition,[12]; at 11.0 µM,-1%
same,growth inhibition,[12]; at 33.0 µM,1%
same,growth inhibition,[12]; at 100.0 µM,3%
same,growth inhibition,[13]; [15],62%
same,growth inhibition,[13]; [16],79% (active)
same,growth inhibition,[13]; at 50.0 µM,18.4%
same,growth inhibition,[14]; at 1.2 µM,4%
same,growth inhibition,[14]; at 3.7 µM,0%
same,growth inhibition,[14]; at 11.0 µM,-25%
same,growth inhibition,[14]; at 33.0 µM,5%
same,growth inhibition,[14]; at 100.0 µM,9%
